# According to PubChem BioAssay:
# Results filed as inconclusive are left out. The source made the active and inactive calls. The limit is not given here; nearly all actives have AC50 up to about 27 µM.
# Assay: growth inhibition of DIPG glioma cells, dose response, cell-based, JHH-DIPG-1, MIPE4.0, CellTiter-Glo, qHTS (AID 1347062);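 as to AC50: cells exposed to compound for two days before readout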
# Details: JHH-DIPG-1 viability, CellTiter-Glo ATP luminescence
SMILES,outcome,AC50
C/C(=C\C(=O)Nc1ccccc1C(=O)O)c1ccc2ccccc2c1,inactive,
O=C(O)C1=NC(C(=O)O)CC(/C=C/N2c3cc(O)c(OC4OC(CO)C(O)C(O)C4O)cc3CC2C(=O)O)=C1 (stereo not drawn),inactive,
O=C(O)c1cc(O)c2c(c1)C(=O)c1cccc(O)c1C2=O,inactive,
CC(=O)N1CCN(c2ccc(OCc3nn(C)c(C)c3-c3cccc4c(CCCOc5cccc6ccccc56)c(C(=O)O)n(Cc5cccnc5)c34)cc2)CC1,,1660 nM (active)
CC1COC2(CCN(c3nc(=O)c4cc(C(F)(F)F)cc([N+](=O)[O-])c4s3)CC2)O1 (stereo not drawn),inactive,
CN(C)c1nc(Cc2ccc(NC(=O)c3ccc(C(F)(F)F)cc3)cc2)nc(N(C)C)c1CC(=O)O,inactive,
CN1[C@@H]2CC(OC(=O)[C@@H](CO)c3ccccc3)C[C@H]1[C@H]1O[C@H]12 (stereo partly drawn),inactive,
CO/N=C(/C(=O)N[C@@H]1C(=O)N2C(C(=O)O)=C(Cn3ccc(=N)n3CCO)CS[C@H]12)c1csc(N)n1,inactive,
Nc1nc(F)nc2c1ncn2[C@@H]1O[C@H](CO)[C@@H](O)[C@H]1O,,590 nM (active)
C=C1/C(=C\C=C2/CCC[C@]3(C)[C@@H]([C@H](C)/C=C/[C@H](C)C(C)C)CC[C@@H]23)C[C@@H](O)C[C@@H]1O,,418 nM (active)
CC(C)(O)Cn1c(NC(=O)c2ccc(-c3cn[nH]c3)s2)nc2cc(CN3CCOCC3)ccc21,,743 nM (active)
CC(C)(C)OC(=O)N[C@H]1CCCCC/C=C\[C@@H]2C[C@@]2(C(=O)NS(=O)(=O)C2CC2)NC(=O)[C@@H]2C[C@@H](OC(=O)N3Cc4cccc(F)c4C3)CN2C1=O,inactive,
CC(NCc1ccc2c(c1)nc(NC(=O)c1ccc(-c3cn[nH]c3)s1)n2CC(C)(C)O)C(C)(C)C (stereo not drawn),,332 nM (active)
O=C(NNC(=O)c1ccc(CNS(=O)(=O)c2ccc(F)c(Cl)c2)cc1)c1ccccc1,inactive,
Nc1nc(=O)n([C@H]2CSC(CO)O2)cc1F (stereo partly drawn),inactive,
C=C1C[C@@]2(O)O[C@@]3(C[C@H]2C(C)C)[C@@H](C)CC[C@@H]13,inactive,
CCCCCCCCCCCCCC(=O)N[C@H](CO)[C@H](O)c1ccc([N+](=O)[O-])cc1,,2960 nM (active)

SMILES,outcome,AC50
C[C@]12CC[C@H](O)CC1=CCC1C2CC[C@]2(C)C(n3cnc4ccccc43)=CCC12 (stereo partly drawn),inactive,
OC[C@H]1O[C@@H](OCCc2ccc(O)cc2)[C@H](O)[C@@H](O)[C@@H]1O,inactive,
CC[C@H]1OC(=O)[C@H](C)[C@@H](O[C@H]2C[C@@](C)(OC)[C@@H](O)[C@H](C)O2)[C@H](C)[C@@H](O[C@@H]2O[C@@H](C)C[C@H](N(C)C)[C@H]2O)[C@](C)(O)C[C@@H](C)C(=O)[C@H](C)[C@@H](O)[C@]1(C)O,inactive,
Cc1ccnc(NS(=O)(=O)c2ccc(NC(=O)Nc3ccc(S(=O)(=O)Nc4nccc(C)n4)cc3)cc2)n1,,2640 nM (active)
CC(C)(C)COc1ccc(-n2cc(C(=O)O)cn2)cc1C#N,inactive,
Nc1n[nH]c2nnc(-c3c(-c4ccccc4)nn4ccccc34)cc12,,20900 nM (active)
CCC(CC)[C@H](NC(C)=O)[C@@H]1[C@H](O)[C@@H](C(=O)O)C[C@H]1N=C(N)N,inactive,
CCCCCNC(=O)N1CCC(CN(Cc2ccc(Cl)cc2)Cc2ccc([N+](=O)[O-])s2)C1 (stereo not drawn),inactive,
c1nc2nc(Nc3ccc(N4CCOCC4)cc3)nc(NC3CCCCC3)c2[nH]1,,16600 nM (active)
CCC(C)CCCCC(=O)N[C@@H](CCN)C(=O)NC(C(=O)N[C@H](CCN)C(=O)N[C@@H]1CCNC(=O)C([C@@H](C)O)NC(=O)[C@@H](CCN)NC(=O)[C@@H](CCN)NC(=O)[C@@H](CC(C)C)NC(=O)[C@H](Cc2ccccc2)NC(=O)[C@H](CCN)NC1=O)[C@@H](C)O (stereo partly drawn),inactive,
Nc1ccn([C@H]2CS[C@@H](CO)O2)c(=O)n1,inactive,
CN(C)CCCNC(=O)c1ccc(-c2cc(O)c3ncccc3c2)cc1,inactive,
NC1CCC(Nc2nc(Nc3ccc(C(=O)N4CCCCC4)cc3)c3ncn(-c4cccc(F)c4)c3n2)CC1 (stereo not drawn),inactive,
N#CC(=C(O)c1ccc(Cl)cc1Cl)c1nc2cc(Cl)ccc2c(=O)[nH]1,inactive,
Cc1cnn(C)c1C(=O)Nc1cc(Nc2ccc3c(/C=C/c4ccccn4)n[nH]c3c2)ccc1F,,18700 nM (active)
COC1=C2C[C@@H](C)C[C@H](OC)[C@H](O)[C@@H](C)/C=C(\C)[C@H](OC(N)=O)[C@@H](OC)/C=C/C=C(\C)C(=O)NC(=CC1=O)C2=O,,296 nM (active)
